Reference: PubChem BioAssay AID2417 (National Center for Advancing Translational Sciences (NCATS), 2010)
Among all 140,000 compounds or so, about 4,300 (3.1%) were called active. Another 21% or so got no clear call; they are omitted.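 How the source made its calls: active means readout at or below -70, meaning at least 70% loss of cells showing the perinucleolar compartment, a nuclear body marking cancer cells; inconclusive means readout between -30 and a set limit; inactive means the rest.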 The list comes from a sample in which actives are over-represented; it also holds similar structures and randomly drawn compounds.

Assay: High Content Assay for Compounds that inhibit the Assembly of the Perinucleolar Compartment;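 further: plate controls were DMSO wells for no effect and camptothecin positive control wells for full effect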
Conditions: PC3M PTB-GFP, PNC prevalence imaging, 16 h; at 10 µM; hits give low values
How it was run: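 PC3M cells stably expressing PTB-GFP, 750–1000 cells/well, treated 16 h at 37 °C with compound (23 nl of library stock), in duplicate. After paraformaldehyde fixation and Hoechst stain, imaged at 20x; PNC prevalence scored by image analysis.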

Activity change (PNC), negative = inhibition, inactive:
OC(COCC1COc2ccccc2O1)CN1CCN(c2ccc(F)cc2)CC1 (stereo not given) -2.15%
CC(=O)Nc1cccc(NC(=O)c2c(-c3ccccc3)noc2C)c1 19.7%
COc1ccc(NC(=O)c2c(SC)nsc2SC)cc1 -6.12%
Cc1cc(C)cc(NC(=S)NCc2ccc(F)cc2)c1 35.9%
O=C(Cn1c(-c2ccccn2)nc2ccccc21)NCCN1CCOCC1 42.9%
O=C(/C=C/c1cnc2ccccc2n1)NC1CCCCCC1 -24.3%
Cc1ccc(S(=O)(=O)N(C)C)cc1NC(=O)COC(=O)c1c(C)noc1C -21.3%
CCS(=O)(=O)Nc1ccc(C2=NN(S(=O)(=O)c3ccc(F)cc3)C(c3ccco3)C2)cc1 (stereo not given) 13.9%
Cc1cc(NS(=O)(=O)c2ccc(NC(=S)NC(=O)c3ccc(F)cc3Cl)cc2)no1 -22%
CC(C)CCNC(=O)c1cccnc1Sc1ccccc1 23.2%
O=C(CN1CCN(CC(=O)Nc2ccc3c(c2)OCO3)CC1)Nc1ccc(F)cc1 -20.9%
NC1=NC(=O)C(Cc2cccc(Cl)c2Cl)S1 (stereo not given) -13.4%
COCCCN(C(=O)Cn1ncc2c(=O)oc3ccc(C)cc3c21)C(C)c1ccncc1 (stereo not given) 3.72%
N#CCCN1CCN(S(=O)(=O)c2ccc(S(=O)(=O)N3CCCC3)cc2)CC1 -15%
CCCCCCCCCOC1OC(CO)C(O)C(O)C1NC(C)=O (stereo not given) -8.39%
CCn1nc(C)c(/C=N/NC(=O)Cc2ccc(Cl)cc2)c1C 49.9%
COc1ccc(N2C(=O)C(CC(=O)Nc3ccc(F)cc3)N(CCc3cccs3)C2=O)cc1 (stereo not given) 20.2%
CCCCOc1ccc(CSC(=N)N)cc1[N+](=O)[O-] -6.06%
Cc1ccnc(NS(=O)(=O)c2ccc(NC(=O)c3ccc(S(=O)(=O)N4CCOCC4)cc3)cc2)n1 -19.3%
CCn1cc(CNC(=O)c2cc([N+](=O)[O-])c(C)c([N+](=O)[O-])c2)cn1 4.07%
COc1ccc(CCNC(=O)CCCCn2c(=O)[nH]c3ccccc3c2=O)cc1OC -14.6%
O=S(=O)(c1ccc(F)cc1)N1CCN(C(=S)NCc2ccco2)CC1 8.43%
COC(=O)C1=C(C)N(C)C(=S)NC1c1ccccc1 (stereo not given) -28.4%
CCOc1ccc2[nH]c(=O)c(CN(Cc3nnnn3Cc3ccccc3)CC3CCCO3)cc2c1 (stereo not given) -2.29%
CCc1ccc(Oc2coc3cc(OC(=O)c4cc5ccccc5oc4=O)ccc3c2=O)cc1 2.64%
Cc1cc(C)cc(NC(=O)N2CCC(NC(=O)c3ccc(F)cc3)CC2)c1 -20.1%
COc1ccc(C(=O)Nc2ccc(S(=O)(=O)Nc3onc(C)c3C)cc2)cc1OC 85.8%
Cn1nnnc1SCC(=O)Nc1ccccc1C(=O)NC1CC1 -17.1%
CCOC(=O)/C(=N\Nc1cc(Cl)ccc1Cl)N1CCN(C)CC1 -27.3%
CC(Sc1cccc[n+]1[O-])C(=O)Nc1cccc(S(=O)(=O)N2CCOCC2)c1 (stereo not given) -7.27%
CC(C)c1ccc(N2CC(C(=O)Nc3nccs3)CC2=O)cc1 (stereo not given) 21.8%
Cn1c(=O)c2c(nc(SCC(=O)Nc3ccccc3N3CCCCC3)n2C)n(C)c1=O -26.8%
CN(C)/C(=N\OC(=O)c1ccccc1)c1nonc1N 6.05%
CCCCN(C)c1ccc([N+](=O)[O-])cc1 22.3%
COc1cccc(N2C(=O)CC(N3CCN(S(=O)(=O)c4ccccc4)CC3)C2=O)c1 (stereo not given) -19.9%
O=c1oc2cc(O)ccc2cc1-c1ccc(F)cc1 13%
COc1cccc(NC(=O)CC(c2ccc(OC(C)C)cc2)c2ccccc2OC)c1 (stereo not given) 21%
COc1ccc(Cl)cc1NC(=O)CNc1ccccc1F -22.5%
O=C(C/C(=N\NC(=O)c1ccccc1Br)C(F)(F)F)c1cccs1 -25.7%
Cc1cc(C)n(-c2nc(SCC(=O)N3CCCC3)c3c4c(sc3n2)CCCC4)n1 26%
CCOC(=O)N1CCN(C(=O)COc2ccc(Br)cc2)CC1 -29.5%
COCCCn1c2nc3ccccc3nc2c2c(=O)n(Cc3ccc(Cl)cc3)c(C)nc21 39.8%
Cc1nc2scc(-c3cccs3)c2c(=O)n1N 38.3%
Cc1cc(C)c2c(n1)sc1c(=O)n(-c3ccccc3)c(=O)[nH]c12 19.8%
Cc1c(C(=O)N2CCOCC2)[nH]c2ccc(OCc3ccccc3)cc12 -12.2%
Cc1nc(SCc2ccc(F)cc2)c([N+](=O)[O-])[nH]1 17.5%
CCCOC(=O)c1ccc(N2C(=O)c3ccccc3C2=O)cc1 -21.8%
Cc1cc(NC(=O)COC(=O)COc2ccc(Cl)cc2C)c([N+](=O)[O-])cc1C -20.6%
O=C(NCc1cccs1)C(=O)NCC1OCCCN1S(=O)(=O)c1ccc(F)cc1 (stereo not given) 17.8%
Cc1onc(-c2ccccc2)c1C(=O)NNC(=S)NC(=O)c1ccc(F)cc1 19.1%
O=C(CN1CCN(C2CCCCC2)CC1)Nc1ccccc1N1CCCCC1 -8.13%
O=C(COC(=O)/C=C/c1ccc(S(=O)(=O)N2CCCCCC2)cc1)NCc1ccccc1Cl 0.0752%
Cc1cc(Oc2ccccc2)nc(N2CCOCC2)n1 31.1%
O=C(COC(=O)c1cc(=O)[nH]c2ccccc12)Nc1nc(-c2cccc(Br)c2)cs1 21.6%
CC(C)n1c(C(O)c2ccccc2)nc2ccccc21 (stereo not given) 24.7%
CCC(=O)NCCc1nc2ccccc2n1CC 14%
CCOC(=O)COc1ccc([N+](=O)[O-])cc1 14.3%
CC(C)=C(NC(=O)c1ccccc1)C(=O)N/N=C(\C)c1ccccc1O 6.63%
COC(=O)c1ccccc1NS(=O)(=O)c1ccc2[nH]c(=O)[nH]c2c1 -18.2%
CCOC(=O)C1=C(C)N=C2c3ccccc3C(=O)C2C1c1ccc(Br)cc1 (stereo not given) -24.2%
CCCCOc1ccc(NC(=O)[C@@H]2CCCN2C(=O)C2CCN(S(=O)(=O)c3ccc(C)cc3)CC2)cc1 7.21%
CCNS(=O)(=O)c1ccc(NC(=O)Nc2cccc(C(F)(F)F)c2)cc1 -8.69%
CCCCC(=O)Nc1ccc(C(=O)Nc2cc(C(F)(F)F)ccc2Cl)cc1 22.8%
CC(=O)NCCC(=O)Nc1nc(C)c(Cc2ccc3c(c2)OCO3)s1 32.2%
CCc1nccn1S(=O)(=O)c1cccc([N+](=O)[O-])c1 10%
Cc1ccc(NN=C2C(=O)OC(C)(C)OC2=O)c(C)c1 57.8%
CC(C)OCCCNC(=O)c1cc(Sc2ccc(F)cc2)nc2ccccc12 -1.71%
CCOC(=O)c1c(NC(=O)c2ccc(N3CCOCC3)c([N+](=O)[O-])c2)sc(C)c1C 28.7%
COc1ccc(NC(C(=O)Nc2cccc(C(C)=O)c2)c2ccccc2)cc1 (stereo not given) 18.3%
CCOc1cccc(NC(=O)CC#N)c1 -1.74%
CC(=O)Nc1ccc(N2C(=O)C3C4CC(=O)C(c5ccccc54)C3C2=O)cc1 (stereo not given) 13.1%
Cc1noc(COc2ccccc2OCC(O)CNC(C)(C)C)n1 (stereo not given) -3.16%
Cc1nn(Cc2ccccc2Cl)c(C)c1NC(=O)Cn1nc([N+](=O)[O-])c(Cl)c1C 29.3%
Cc1ccccc1OCC(=O)Nc1nc(C)c(C(=O)N(C)C)s1 -15.1%
O=C(CCc1ccccc1)Nc1nn[nH]n1 50.3%
COc1ccc(/C(N)=N/OC(=O)Oc2ccccc2)cc1 13.5%
COc1cc(C(=S)N2CCOCC2)cc(OC)c1OC(=O)c1cc([N+](=O)[O-])cc([N+](=O)[O-])c1 19.6%

Activity change (PNC), negative = inhibition, active:
Cc1noc(NS(=O)(=O)c2ccc(NC(=O)C34CCC(CC3)C4)cc2)c1C -120%
CC(C)CC(CO)N1CCN(C(=O)c2ccc(Cl)cc2Cl)CCC1=O (stereo not given) -91.5%
CC(C)n1c(NCc2c[nH]c3ccccc23)nc2ccccc21 -100%
Cc1ccc(NC(=O)CC2C(=O)N(Cc3ccccc3)C(=S)N2NC(=O)c2cccc(F)c2)c(C)c1 (stereo not given) -107%
Cn1nnnc1SCC(=O)N1CCN(C(c2ccccc2)c2ccccc2)CC1 -100%
O=C(Oc1ccccc1C(=S)N1CCCCC1)c1cc([N+](=O)[O-])cc([N+](=O)[O-])c1 -100%
CC1CN(S(=O)(=O)c2ccccc2)C(C)CN1S(=O)(=O)c1ccccc1 (stereo not given) -100%
Cc1cc(=O)oc2cc(OCC3CC(c4ccccc4Cl)=NO3)ccc12 (stereo not given) -89.5%
O=C(NCCCn1ccnc1)Nc1ccc(Cl)cc1Cl -114%
COc1ccccc1N1CCN(C(=O)c2c(-c3c(Cl)cccc3Cl)noc2C)CC1 -86.9%
Cc1noc(COc2ccccc2OCc2onc(C)c2Cl)c1Cl -100%
CN1CCN(CC(=O)Nc2sc3c(c2C#N)CCC(C(C)(C)C)C3)CC1 (stereo not given) -86.5%
O=C(CSCc1ccc(Cl)cc1)N1CCN(Cc2ccc3c(c2)OCO3)CC1 -86.5%
Cc1ccccc1NC(=O)CNc1ccccc1N1CCCCC1 -94.9%
COc1ccc(CC(=O)Nc2c3c(nn2-c2cccc(Cl)c2)CS(=O)C3)cc1 (stereo not given) -119%
COCCCN(C(=S)Nc1c(C)cc(C)cc1C)C(C)c1ccncc1 (stereo not given) -82.2%
COc1ccc(-c2c(C(C)=O)c(C)nc3sc4c(=O)n(-c5ccc(C)cc5)nnc4c23)cc1 -106%
O=C(CSc1nc(-c2ccco2)cc(C(F)(F)F)n1)N1CCc2ccccc2C1 -123%
